# Several values for one entry are separate records, joined by “and”; a condition that tells them apart may be missing. Equal entries are not always repeated. In all, about 290,000 compounds went through this assay and about 260 (0.09%) were called active. Rule as the data show it: active = inhibition above about 50%; inactive = the rest. For the sample, actives were picked, then their nearest neighbours and some compounds at random. Entries with a potency or affinity are not part of this list.
# Target: Kappa-type opioid receptor (Homo sapiens) (UniProt P41145)
# Experiment: kappa opioid receptor blockers – cell-based, luminescence, uHTS (AID 1778)
# Details: KOR beta-arrestin recruitment, antagonist mode, hits give high values; at 10 µM unless noted
# Chain of Kappa-type opioid receptor (Homo sapiens) (P41145 whole entry, looked up): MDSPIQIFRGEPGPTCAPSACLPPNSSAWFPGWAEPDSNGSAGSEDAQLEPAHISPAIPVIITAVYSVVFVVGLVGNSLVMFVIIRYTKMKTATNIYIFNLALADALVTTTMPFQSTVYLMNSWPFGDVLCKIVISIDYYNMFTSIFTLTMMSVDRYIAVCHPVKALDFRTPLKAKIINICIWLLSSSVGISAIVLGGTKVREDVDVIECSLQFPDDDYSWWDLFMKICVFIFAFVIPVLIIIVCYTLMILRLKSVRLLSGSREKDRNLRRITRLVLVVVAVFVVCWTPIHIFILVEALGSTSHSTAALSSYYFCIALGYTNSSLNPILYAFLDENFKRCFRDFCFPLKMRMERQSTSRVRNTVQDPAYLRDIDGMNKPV
row,SMILES,inhibition
1,COc1cccc(NC(=O)CSc2ccc3nnc(-c4ccccn4)n3n2)c1,3% (inactive)
2,O=C1C(Oc2ccccc2)C(c2ccc3c(c2)OCO3)N1CCc1ccc(F)cc1 (stereo not drawn),64% (active)
3,CSC(=S)N/N=C(\C)c1ccc(Br)cc1,46.1% (inactive)
4,O=C(N/N=C/c1cc2cc3c(cc2nc1Cl)OCO3)c1ccncc1,-14.5% (inactive)
5,COc1ccc(/C=C/c2ccc3c(Br)ccc(O)c3n2)cc1,0.3% (inactive)
6,COc1ccc(OCCSc2nnc(C)n2-c2ccccc2)cc1,-14.2% (inactive)
7,S=C(NCCCc1ccccc1)NCc1ccccc1,7.2% (inactive)
8,C/C(=N\NC(=O)c1cccc(Br)c1)c1cccnc1,-7.4% (inactive)
9,CN(CCCNC(=O)C1CCN(S(=O)(=O)N2CCC3(CC2)OCCO3)CC1)Cc1ccccc1,-79.2% (inactive)
10,O=C(Nc1nc2ccc(S(=O)(=O)N3CCCC3)cc2s1)c1ccccn1,-85.6% (inactive)
11,CCCCN(CCCNC(=O)C1CCN(S(=O)(=O)CC)CC1)c1ccccc1,23.2% (inactive)
12,Cc1nc(Cl)c(Cl)n1CCOc1ccccc1,-4.6% (inactive)
13,Cc1ccccc1N(C(=O)c1snc(C(N)=O)c1N)C(C(=O)NCc1ccccc1)c1ccc(O)cc1 (stereo not drawn),-9.4% (inactive)
14,Cc1ccc(NC(=O)CCCCCN2C(=O)[C@@H]3Cc4ccccc4CN3C2=O)c(C)c1,26.6% (inactive)
15,Cc1ccc(N(C(=O)CNC(=O)c2ccco2)C(C(=O)NCC2CCCO2)c2ccccc2)cc1 (stereo not drawn),-12.5% (inactive)
16,Cc1c(NC(=S)Nc2ccccc2C(F)(F)F)cccc1[N+](=O)[O-],5.9% (inactive)
17,CCCN(CCC)CC(O)Cn1cc(/C=C/C(=O)c2ccccc2)c2ccccc21 (stereo not drawn),19% (inactive)
18,CN(C)CC(CCC(CN(C)C)C(=O)c1ccccc1)C(=O)c1ccccc1 (stereo not drawn),83.9% (active)
19,Cn1c(=O)n(CCN2CCOCC2)c(=O)c2c1nc1n2CCCN1c1ccccc1,51.1% (active)
20,Fc1ccc2[nH]c3c(c2c1)CN(C(=S)NCc1ccccc1)CC3,-9.6% (inactive)
21,CCc1cc2c(=O)[nH]c(-c3ccccn3)nc2s1,104% (active)
22,Cc1ccccc1Cn1c(=O)n(-c2ccccc2)c(=O)c2ccc(C(=O)NCc3ccco3)cc21,20.6% (inactive)
23,Cn1c(CNC(=O)c2ccco2)nnc1SCC(=O)c1ccccc1,0.9% (inactive)
24,CCC1CCC(C(=O)NC(C(=O)NCCc2ccc(S(N)(=O)=O)cc2)C(C)C)CC1 (stereo not drawn),-31% (inactive)
25,Cc1ccc(S(=O)(=O)Nc2cccc3ncccc23)cc1,14.1% (inactive)

row,SMILES,inhibition
1,COc1ccc(N2CCN(C(=S)NC(=O)c3cccs3)CC2)c([N+](=O)[O-])c1,4.6% (inactive)
2,Oc1ccc(N=Nc2nc(-c3ccccc3)c(-c3ccccc3)[nH]2)cc1,32.4% (inactive)
3,CN(C)CC(CCCCC(CN(C)C)C(=O)c1ccccc1)C(=O)c1ccccc1 (stereo not drawn),12.5% (inactive)
4,C=CCNC(=S)N/N=C(\C)c1cccnc1,3.5% (inactive)
5,O=C(NNC(=O)C1CC=CCC1C(=O)O)c1cccs1 (stereo not drawn),30.6% (inactive)
6,COc1cccc(CN2CCN(C(=O)c3oc4c(F)cccc4c3C)CC2=O)c1,-26.9% [at 20 µM] (inactive)
7,N=C1S/C(=C\c2ccco2)C(=O)N1c1ccc2c(c1)OCO2,-11.9% [at 20 µM] (inactive)
8,CN(C)c1cc(Nc2ccc(O)cc2)c([N+](=O)[O-])c2nonc12,40.9% (inactive)
9,O=C(Nc1cccc2c1CCCC2)c1cc([N+](=O)[O-])cc([N+](=O)[O-])c1,-11.2% (inactive)
10,C/C(=N\NC(=O)Cc1ccc(Cl)cc1)c1ccccc1O,-29.7% [at 20 µM] (inactive)
11,Cc1ccccc1-c1nc(CS(=O)(=O)CC(=O)N2CCOCC2)c(C)o1,-6% (inactive)
12,COc1ccc(N2CCN(CCCNC(=O)C(=O)c3c(C)[nH]c4ccccc34)CC2)cc1,15.4% (inactive)
13,Cc1ccc(CNC(=O)C2CCCN(c3nc4ccccc4o3)C2)cc1 (stereo not drawn),-1.2% (inactive)
14,OCC1(Cc2cccc(Cl)c2)CCCN(Cc2sc(N3CCCC3)nc2Cl)C1 (stereo not drawn),-39.6% [at 20 µM] (inactive)
15,C/C(=N\Nc1ncc(Cl)cc1Cl)c1ccc(C#N)cc1,-10% (inactive)
16,CCOc1cccc(C(=O)N(Cc2cccc(F)c2)C2CCS(=O)(=O)C2)c1 (stereo not drawn),-33.2% (inactive)
17,Oc1c(C(c2cccs2)N2CCN(c3ccccc3)CC2)ccc2cccnc12 (stereo not drawn),2.5% (inactive)
18,Oc1ccc2ccccc2c1N=Nc1ccc(F)cc1,6.7% (inactive) and 41.7% (inactive)
19,C(=N\Nc1nc(-c2cccnc2)nc2ccccc12)/c1ccccc1,-5.2% (inactive)
20,CCCOc1cccc(-c2cc(C(=O)N/N=C/c3cccnc3)c3ccccc3n2)c1,-14% (inactive)
21,CCCOc1ccc(C(=O)NNC(=S)NC(C)=O)cc1,19.1% (inactive)
22,CCC(=O)NC1CC2CCCC(C1)N2Cc1ccc(C)cc1 (stereo not drawn),2.1% (inactive)
23,O=C(CCCCCN1C(=O)c2ccccc2C1=O)Oc1ccc2c3c(c(=O)oc2c1)CCC3,-61.9% (inactive)
24,NS(=O)(=O)c1ccc(NC(=O)Nc2ccc(S(N)(=O)=O)cc2)cc1,27.6% (inactive)
25,COc1cc(/C=C/c2ccc3cccc(O)c3n2)cc(OC)c1OC,-5.8% (inactive)

row,SMILES,inhibition
1,COc1cc(C=O)ccc1OCCSc1ccc(Cl)cc1,16.4% (inactive)
2,O=C(NC1CC2CCCC(C1)N2Cc1ccccc1)c1ccc([N+](=O)[O-])cc1 (stereo not drawn),29.6% [at 20 µM] (inactive)
3,CC(NC(=O)c1cc2cc([N+](=O)[O-])ccc2oc1=O)C1CCCO1 (stereo not drawn),-4.3% [at 20 µM] (inactive)
4,O=C(O)CC1(CC(=O)Nc2ccc(C(F)(F)F)cc2)CCCC1,-5.5% (inactive)
5,CCOc1ccc(CNc2ccc3c(c2)nc(C)n3C)cc1,7.3% (inactive)
6,CCOC(=O)c1cc2cc(CC(=O)c3ccc(OCC)cc3O)ccc2o1,-2% (inactive)
7,O=C(OCn1ncc(Br)c(Br)c1=O)c1c(F)cccc1F,28% (inactive)
8,Nc1cc(=O)[nH]c(SCC(=O)Nc2cc([N+](=O)[O-])ccc2Cl)n1,15.1% (inactive)
9,Cc1nc(Cl)c(C(=O)NCc2ccccc2)c(C)c1[N+](=O)[O-],13.7% (inactive)
10,CCOC(=O)C1CCN(C(=O)c2ccccc2CCc2ccccc2)CC1,12.9% (inactive)
11,COCCn1c(=N)c(S(=O)(=O)c2ccc(F)cc2)cc2c(=O)n3cccc(C)c3nc21,-2.3% (inactive)
12,O=C(Nc1nnc(-c2ccco2)o1)c1ccc2ccccc2c1,89.7% (active)
13,COC(=O)CSc1nc2sc3c(c2c(=O)n1-c1ccc(OC)cc1)CCN(C)C3,-14.3% (inactive)
14,COc1ccc(C(NC(=O)c2ccc(=O)[nH]c2)C(=O)Nc2ccc(C(C)C)cc2)cc1 (stereo not drawn),-5% (inactive)
15,N/C(=N\OC(=O)c1ccc2c(c1)OCO2)c1cccnc1,-2.2% [at 20 µM] (inactive)
16,Cn1c(CCNC(=O)c2ccccc2)nc2cc(NC(=O)C3CCCCC3)ccc21,1.3% (inactive)
17,COc1ccccc1N1CCN(Cc2cc3c(cc2Br)OCCO3)CC1,-44.1% (inactive)
18,CCCN1C2CCCC1CC(NC(=O)c1ccc(F)cc1)C2 (stereo not drawn),22.4% (inactive)
19,CN(C)c1nc(=NCc2ccco2)ss1,83.2% (active)
20,Cc1ccc(N=Nc2ccc3ccccc3c2O)cc1,15.6% [at 20 µM] (inactive)
21,O=C(NNC1=Nc2ccccc2SC1)c1ccc(F)cc1,30.4% (inactive)
22,COc1cc(/C=C/c2ccc3cccc(O)c3n2)cc(Br)c1OC,-20% (inactive)
23,CCOC(=O)c1nn(-c2ccccc2C)c2nc(CC(C)C)c(C#N)c(=O)n12,-35.8% (inactive)
24,O=[N+]([O-])c1c(Nc2ccccc2O)ccc2nonc12,35.9% (inactive)
25,Oc1csc(Cc2nc(-c3ccc(Br)cc3)cs2)n1,8.7% (inactive)

row,SMILES,inhibition
1,COc1cc(C(=O)N/N=C(\C)c2ccccn2)cc(OC)c1OC,-6.4% (inactive)
2,COc1cc2c(cc1OC)C1(CCCC1)CNC2c1ccc([N+](=O)[O-])cc1 (stereo not drawn),-8.4% (inactive)
3,COc1cc(/C=C2\SC(=N)N(c3ccc(F)cc3)C2=O)ccc1O,-30.7% (inactive)
4,S=c1sc2c(N3CCOCC3)ncnc2n1-c1ccccc1,-30.9% (inactive)
5,NC(=S)N=Nc1c(O)[nH]c2ccccc12,18.5% (inactive)
6,Cc1c(C(=O)O)[nH]c2c1C(=O)CC(c1ccccc1)C2 (stereo not drawn),-26.9% (inactive)
7,Cc1ccc(N=Nc2ccc(O)c3ncccc23)cc1C,60.3% (active)
8,COc1ccc(N(C(=O)c2ccco2)S(=O)(=O)c2ccccc2)cc1,-19.2% (inactive)
9,CCOc1ccc(NC(=O)N2CC=C(n3c(=O)[nH]c4ccccc43)CC2)cc1,35.6% (inactive)
10,O=C(NCCc1nnc2ccc(N3CCCCCC3)nn12)c1ccccc1,-2.6% (inactive)
11,CN1CCN(C2CC(=O)N(CCc3ccccc3)C2=O)CC1 (stereo not drawn),10.4% (inactive)
12,Cc1cccc(C(=O)c2ccccc2C(=O)O)c1,19.6% (inactive)
13,COc1ccc(NC(=O)C(Cl)=C(Cl)Cl)cn1,8% (inactive)
14,Oc1c(CN2CCCCC2)cc(Br)c2cccnc12,-1.9% (inactive)
15,O=C(O)CNc1nc(-c2ccccc2)c2cc([N+](=O)[O-])ccc2n1,4.1% (inactive)
16,Cc1nn(C)cc1CNC(=O)C1(C)CC1(Cl)Cl (stereo not drawn),11.1% (inactive)
17,O=C(CC1C(=O)NCCN1Cc1cccc(Oc2ccccc2)c1)NCCCn1cccn1 (stereo not drawn),-2.5% (inactive)
18,COc1ccc(C(=O)/C=C/C(=O)N(CC(=O)NC2CCCCC2)CC2CCCO2)c(O)c1 (stereo not drawn),82.5% (active)
19,Oc1c(I)cc(I)c2cccnc12,-35.5% (inactive)
20,N#Cc1ccc(NC(=O)CSc2cn[nH]n2)cc1,-56.1% (inactive)
21,CCOC(=O)/C(C#N)=C\c1ccco1,-16.4% (inactive)
22,COc1ccccc1N1CCN(Cc2ccc(O)c3ncccc23)CC1,-12.2% (inactive)
23,O=C(Nc1cccc([N+](=O)[O-])c1)c1ccccc1,2.6% (inactive)

# Reference: PubChem BioAssay AID1778 (Sanford-Burnham Center for Chemical Genomics, 2009)
